Source: PubChem BioAssay
aDG glyco up: activators of alpha-DG glycosylation, primary screen, uHTS, Pro5-aDG cells, AlphaScreen; alpha-DG glycosylation AlphaScreen (IIH6); 0% Pro5, 100% B10-LARGE cell signal; hit rate 0.22% among 360,000; AID 624168, 2012; activation, % at 10 µM;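 active means activation of at least 8% versus controls, or a plate z-score of at least 8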;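 further: Pro5 are CHO cells carrying HIG-tagged alpha-DG that lacks glycosylation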
m-calpain inh: inhibitors of pig calpain II, primary screen, biochemical, fluorogenic peptide substrate, 1536-well | purified calpain II, 30 min | inhibition, % at 16 µM | hit rate 0.37% among 220,000 | AID 1236, 2008;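 active means inhibition above about 50%, limit read from the data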
FAS-TE inh: FAS thioesterase domain inhibitors, primary screen, biochemical, fluorescence intensity, uHTS; Fatty acid synthase (Homo sapiens), P49327; recombinant FAS-TE, OMFH fluorogenic substrate, fluorescence endpoint; inhibition, % at 15 µM; hit rate 0.67% among 360,000;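 active means compounds whose normalised, plate-corrected inhibition of enzyme fluorescence in the single-dose primary screen is 50% or more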
H9c2 TAG inh: inhibitors of triacylglycerol accumulation, primary screen, cell-based, uHTS, fluorescence, H9c2; hit rate 0.66% among 230,000; AID 651582, 2012; inhibition, % at 12.5 µM; H9c2 cells, Nile Red lipid (TAG) fluorescence; cells loaded with 200 µM oleic acid;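 active means pattern-corrected inhibition of lipid staining of at least 50% with the nuclear-stain viability signal not falling by more than 50%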
MIN6 prolif: inducers of MIN6 beta-cell proliferation, primary screen, ATP luminescence, uHTS; MIN6 cells proliferation, ATPlite luminescence, 48 h; cells starved in 0.2% serum; 100% = growth in 10% serum; proliferation, % at 10 µM; hit rate 0.29% among 330,000; AID 2380, 2010;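 active means compounds whose signal lies at least 3.5 SD above the mean of all wells on their plate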
Cardio protect: cardioprotection against H2O2-induced cell death, primary screen, uHTS, H9c2 cells, ATPLite luminescence. H9c2 cardiomyocytes, H2O2 injury protection, 2 h. protection from H2O2 cell death, % at 20 µM. hit rate 0.63% among 360,000. AID 588492, 2011;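 active means compounds giving at least 50% protection of heart cells from peroxide-induced death in the single-dose screen, raw or plate-pattern-corrected value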
FAS-TE inh conf: FAS thioesterase domain inhibitors, confirmation, biochemical, fluorescence intensity, single concentration | recombinant FAS-TE, OMFH fluorogenic substrate | shares compounds with FAS-TE inh | hit rate 45% among 2,300 | inhibition, % at 15 µM;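 active means compounds inhibiting the enzyme by at least 50% at 15 µM in any one of the replicates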
Large screens that a line does not name were inactive (follow-up assays come after a bar, where shown). An excerpt weighted towards active compounds, which were near 2.3% of everything screened.

COC(=O)COc1cccc(NC(=O)C(c2ccccc2)c2ccccc2)c1	none (no result: m-calpain inh, H9c2 TAG inh)
Cc1ccccc1-c1nc(NCCN(C)C)nc2ccsc12	none (no result: m-calpain inh, MIN6 prolif)
Cc1ccc(S(=O)(=O)N2[C@@H](c3ccc(C(C)(C)C)cc3)C(C(=O)O)=CC[C@H]2c2ccc(C(C)C)cc2)cc1	FAS-TE inh 76 (no result: m-calpain inh) | FAS-TE inh conf inactive
O=C(NCc1ccc2c(c1)OCO2)c1[nH]c(C(F)(F)F)nc1-c1ccccc1	none (no result: m-calpain inh, H9c2 TAG inh, MIN6 prolif)
N#C/C(C(=O)N1CCCC1)=C1/N=C(N)c2ccccc21	none (no result: H9c2 TAG inh)
O=C(Cn1cnc([N+](=O)[O-])n1)N/N=C/c1cc(Cl)ccc1O	FAS-TE inh 79 | FAS-TE inh conf 88
COC(=O)C[C@@H]1C=C[C@H](NS(=O)(=O)c2cccc(F)c2)[C@@H](CO)O1	none (no result: m-calpain inh, FAS-TE inh, H9c2 TAG inh, MIN6 prolif, Cardio protect)
Cc1ccc(S(=O)(=O)N(C)C)cc1-n1c(SCC(=O)Nc2ccc(F)c(F)c2F)nc2ccccc2c1=O	FAS-TE inh 68 (no result: H9c2 TAG inh) | FAS-TE inh conf inactive
COc1ccc(-c2c(NC(=O)c3ccco3)oc3c(C)cccc3c2=O)cc1	none (no result: m-calpain inh, H9c2 TAG inh)
CC(=O)N(C1=C(Cl)C(=O)c2ccccc2C1=O)C1CCCCC1	FAS-TE inh 80 | FAS-TE inh conf 71
COc1ccc(C(=O)OCC(=O)NC(=O)NCc2ccccc2)cc1[N+](=O)[O-]	none (no result: m-calpain inh)
O=C(Nc1nc(-c2ccccc2)c(-c2ccccc2)s1)c1ccc(S(=O)(=O)N2CCCC2)cc1	FAS-TE inh 67 (no result: H9c2 TAG inh) | FAS-TE inh conf inactive
CN1C(=O)NC(c2ccccc2[N+](=O)[O-])C2=C1CCCC2=O (centres undefined)	none (no result: m-calpain inh, H9c2 TAG inh)
Oc1cccc(C=NCc2ccccc2)c1O	none (no result: H9c2 TAG inh)
Cc1ccc(NC(=O)c2cc(C)nn2-c2ccccc2)cc1	none
CC(=O)Nc1c(C(=O)C2CC2)oc2ccccc12	none (no result: H9c2 TAG inh)
CCc1nc2c(OCc3ccc(OC(F)F)cc3)cccn2c1N(C)C(=O)c1ccco1	none (no result: m-calpain inh, MIN6 prolif)
N#C/C(=C\c1cccc([N+](=O)[O-])c1)C(=O)NCc1ccc(Cl)cc1	FAS-TE inh 74 (no result: MIN6 prolif) | FAS-TE inh conf 77
O=C(CSc1nc2cc([N+](=O)[O-])ccc2n1-c1ccccc1)NCc1ccc2c(c1)OCO2	FAS-TE inh 52 (no result: H9c2 TAG inh) | FAS-TE inh conf inactive
CC[C@@]1(c2cccc(C)c2)C(=O)N(C(=O)OC)N1C(=O)OC	FAS-TE inh 79 (no result: m-calpain inh) | FAS-TE inh conf 70
CC1CCc2nc(NC(=O)CN3CCN(c4ccc(F)cc4)CC3)sc2C1 (centres undefined)	FAS-TE inh 85 | FAS-TE inh conf 79
CNC(=O)CSc1ncnc2c1cnn2-c1ccccc1	none
O=C(CSc1ccc([N+](=O)[O-])cn1)Nc1ccc2c(c1)OCCO2	FAS-TE inh 85 | FAS-TE inh conf 88
Cc1cc([N+](=O)[O-])nn1CC(=O)N/N=C/c1ccccc1Br	FAS-TE inh 63 | FAS-TE inh conf 68
O=C(N/N=C/c1cn(-c2ccccc2)nc1-c1cc2ccccc2o1)c1cccnc1	none
COc1cc(/C=C/C(=O)OCC(=O)Nc2sc3c(c2C#N)CCC(C)C3)ccc1OCC#N (centres undefined)	FAS-TE inh 64 (no result: H9c2 TAG inh) | FAS-TE inh conf inactive
CCCNC(=O)c1ccc(N2CCC3(CC2)CC(c2cccc(Br)c2)=NO3)c(NC(=O)c2cccc(C)c2)c1	none (no result: m-calpain inh)
CCCCOc1ccc(S(=O)(=O)N2CCN(c3ccc(N4CCN(CC)CC4)nn3)CC2)cc1	FAS-TE inh 60 (no result: m-calpain inh) | FAS-TE inh conf inactive
CCN1C(=O)[C@H]2[C@@H](c3ccc(C)cc3)N3C(=O)N(c4cccc(Cl)c4)C(=O)[C@@]3(Cc3ccc(Cl)cc3)[C@H]2C1=O	FAS-TE inh 86 (no result: m-calpain inh, H9c2 TAG inh) | FAS-TE inh conf 53
C[C@@H]1CN([C@H](C)CO)C(=O)CCCn2nncc2CO[C@H]1CN(C)Cc1ccncc1	none (no result: m-calpain inh, MIN6 prolif)
Cc1cc(C(=O)OCC(=O)NCc2cccs2)ccc1[N+](=O)[O-]	none (no result: m-calpain inh)
COc1cccc(CNC(=O)C2CCN(S(=O)(=O)c3ccc4c(c3)C(C)(C)C(=O)N4C)CC2)c1	none (no result: m-calpain inh, MIN6 prolif)
Cc1noc(C)c1NC(=O)Nc1cccc2c1O[C@H](CN(C)C(=O)NC1CCCCC1)[C@@H](C)CN([C@H](C)CO)C2=O	FAS-TE inh 77 (no result: m-calpain inh) | FAS-TE inh conf 84
O=c1[nH]c(N2CCN(Cc3ccccc3)CC2)nc2c1CCC2	none (no result: H9c2 TAG inh)
CN(C1CCCCC1)S(=O)(=O)c1ccc(SCC(=O)C(C)(C)C)nc1	FAS-TE inh 54 (no result: m-calpain inh) | FAS-TE inh conf inactive
COc1ccc(C(=O)OCC(=O)Nc2ccccc2)cc1[N+](=O)[O-]	FAS-TE inh 62 | FAS-TE inh conf 46
COc1cc2c(-c3ccc4cc[nH]c4c3)c(-c3ccc(C#N)cc3)oc(=O)c2cc1OC	FAS-TE inh 67 (no result: m-calpain inh) | FAS-TE inh conf inactive
CN(C(=O)CS(=O)(=O)c1cn(CC(=O)N2CCCCC2)c2ccccc12)c1ccccc1	none (no result: m-calpain inh)
O=C(c1ccc(S(=O)(=O)Cc2ccccc2Cl)c([N+](=O)[O-])c1)N1CCOCC1	none (no result: m-calpain inh, H9c2 TAG inh)
Cc1cccc(OCC(=O)N/N=C/c2cc([N+](=O)[O-])ccc2N2CCOCC2)c1	FAS-TE inh 66 (no result: H9c2 TAG inh) | FAS-TE inh conf 57
O=C1c2ccccc2S(=O)(=O)c2cc(C(=O)N3CCN(c4c(Cl)cncc4Cl)CC3)ccc21	FAS-TE inh 62 (no result: m-calpain inh) | FAS-TE inh conf inactive
